Laboratory results published in PubChem BioAssay (Tox21).
Inconclusive results are not listed. Entries that show only a call come without a potency. Calls of active or inactive are those of the source. Unless noted, calls come from the whole dose curve.

Experiments:
[1] = Nuclear factor erythroid 2-related factor 2/antioxidant responsive element (Nrf2/ARE) small molecule agonists: qHTS cell viability counter screen in human keratinocytes (AID 1919968; active = well fitted curve in the direction sought with a large enough effect in the repeat runs; an effect the other way counts as inactive or inconclusive; note: nearly all actives have a fitted effect of over 55% in size; note: potency is the fitted concentration of half-maximal effect)
Outline: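 Parallel cytotoxicity read: KeratinoSens HaCaT cells, compound treatment 23 h, viability by CellTiter-Fluor fluorescence 1 h post-reagent.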

[2] = Nuclear factor erythroid 2-related factor 2/antioxidant responsive element (Nrf2/ARE) small molecule agonists: luciferase reporter gene qHTS assay in human keratinocytes (AID 1919969); note: nearly all actives have a fitted effect of over 35% in size; note: potency is the fitted concentration of half-maximal effect
[3] = target: Gonadotropin-releasing hormone receptor (Homo sapiens) (UniProt P30968); assay: Human gonadotropin-releasing hormone receptor (GnRHR) small molecule agonists, calcium flux assay in GnRHR-HEK293 cells (AID 1920063); note: nearly all actives have a fitted effect of over 35% in size
Chain of Gonadotropin-releasing hormone receptor (Homo sapiens) (P30968 whole entry, looked up): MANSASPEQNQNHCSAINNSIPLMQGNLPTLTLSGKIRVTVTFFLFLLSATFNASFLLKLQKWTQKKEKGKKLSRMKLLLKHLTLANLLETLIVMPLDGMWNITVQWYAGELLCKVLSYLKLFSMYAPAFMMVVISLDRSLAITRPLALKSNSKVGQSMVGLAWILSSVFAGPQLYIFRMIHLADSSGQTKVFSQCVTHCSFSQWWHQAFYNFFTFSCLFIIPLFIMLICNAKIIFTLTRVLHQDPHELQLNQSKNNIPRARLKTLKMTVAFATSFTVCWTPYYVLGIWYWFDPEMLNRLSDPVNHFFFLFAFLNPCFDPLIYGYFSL
Outline: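 Calcium flux, agonist mode, human GnRHR stably integrated in HEK293; dye 1 h at 37 C before compound; Ex/Em=480/540 kinetic read, 3 min; 15 concentrations, triplicate.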

[4] = target: KiSS-1 receptor (Homo sapiens) (UniProt Q969F8); assay: Human kisspeptin (KISS1R) small molecule agonists, calcium flux assay in KISS1R-HEK293 cells (AID 1920064; active = well fitted curve in the direction sought with a large enough effect in the repeat runs; an effect the other way counts as inactive or inconclusive)
Chain of KiSS-1 receptor (Homo sapiens) (Q969F8 whole entry, looked up): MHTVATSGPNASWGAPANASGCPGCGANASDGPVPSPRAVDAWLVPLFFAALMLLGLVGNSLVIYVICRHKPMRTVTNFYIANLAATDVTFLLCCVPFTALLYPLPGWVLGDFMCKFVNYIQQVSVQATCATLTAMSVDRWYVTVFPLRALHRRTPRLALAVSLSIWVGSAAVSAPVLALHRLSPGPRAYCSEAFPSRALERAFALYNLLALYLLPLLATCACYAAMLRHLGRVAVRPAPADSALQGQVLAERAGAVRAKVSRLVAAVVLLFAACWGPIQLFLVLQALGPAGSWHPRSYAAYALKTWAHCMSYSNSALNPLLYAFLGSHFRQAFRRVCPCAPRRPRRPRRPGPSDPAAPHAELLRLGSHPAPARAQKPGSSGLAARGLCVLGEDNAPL
Outline: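 Triplicate 15-concentration series were applied to dye-loaded human KISS1R HEK293 cells, and agonist-evoked calcium fluorescence was captured for 3 min.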

[5] = G protein-coupled receptor (GPCR) small molecule agonists, calcium flux assay: HEK293 wild type cell line counter screen (AID 1920065)
Outline: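 Non-specific calcium responders were flagged by adding DMSO-dissolved compounds to dye-loaded cells and reading 480/540 nm fluorescence each second for 3 min; ATP served as positive control.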

[6] = p53 small molecule agonists, cell-based qHTS assay with human liver microsomes (AID 1963577);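 note: p53 response element beta-lactamase reporter cells with liver microsomes plus NADPH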
Outline: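 Metabolically competent format: test substances, human liver microsomes and NADPH (both 0.5 mg/mL final) incubated with p53RE-bla cells 16 h at 37 C. Beta-lactamase reporter signal then quantified by fluorescence.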

[7] = p53 small molecule agonists, cell-based qHTS assay with rat liver microsomes (AID 1963578)
Outline: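 Each plate received p53RE-bla cells, then compound, then rat liver microsomes and NADPH (both 0.5 mg/mL final). Plates were held 16 h at 37 C, and beta-lactamase activity was detected with LiveBLAzer over 2 h.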

[8] = p53 small molecule agonists, cell-based qHTS assay with rat liver microsomes: qHTS cell viability counter screen (AID 1963580); note: nearly all actives have a fitted effect of over 45% in size
Outline: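 Cytotoxicity counter screen: intracellular ATP read by CellTiter-Glo luminescence in the p53 reporter wells. HCT-116 p53RE-bla cells were treated for 16 h at 37 C alongside rat liver microsomes and NADPH, each 0.5 mg/mL final.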

[9] = p53 small molecule agonists, cell-based qHTS assay: qHTS cell viability counter screen (AID 1963581); note: nearly all actives have a fitted effect of over 45% in size
Outline: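 Multiplexed with the reporter read, a CellTiter-Glo step (30 min, room temperature) gauges ATP-based viability of HCT-116 p53RE-bla cells after 16 h compound incubation at 37 C.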

[10] = p53 small molecule agonists, cell-based qHTS assay (AID 1963582; active = well fitted activation curve with a large enough effect in the signal ratio in the repeat runs, not every such curve was filed as active; the % refers to the signal ratio)
Outline: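 Beta-lactamase reporter cells (p53RE-bla) treated with compounds for 16 h at 37 C; FRET substrate, 2 h, room temperature; fluorescence intensity.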

[11] = target: 5-hydroxytryptamine receptor 2A (Homo sapiens) (UniProt P28223); assay: 5-hydroxytryptamine receptor 2A (HTR2A) small molecule antagonists, cell-based qHTS assay (AID 1963586); note: nearly all actives have a fitted effect of over 45% in size; note: potency is the fitted concentration of half-maximal effect
Chain of 5-hydroxytryptamine receptor 2A (Homo sapiens) (P28223 whole entry, looked up): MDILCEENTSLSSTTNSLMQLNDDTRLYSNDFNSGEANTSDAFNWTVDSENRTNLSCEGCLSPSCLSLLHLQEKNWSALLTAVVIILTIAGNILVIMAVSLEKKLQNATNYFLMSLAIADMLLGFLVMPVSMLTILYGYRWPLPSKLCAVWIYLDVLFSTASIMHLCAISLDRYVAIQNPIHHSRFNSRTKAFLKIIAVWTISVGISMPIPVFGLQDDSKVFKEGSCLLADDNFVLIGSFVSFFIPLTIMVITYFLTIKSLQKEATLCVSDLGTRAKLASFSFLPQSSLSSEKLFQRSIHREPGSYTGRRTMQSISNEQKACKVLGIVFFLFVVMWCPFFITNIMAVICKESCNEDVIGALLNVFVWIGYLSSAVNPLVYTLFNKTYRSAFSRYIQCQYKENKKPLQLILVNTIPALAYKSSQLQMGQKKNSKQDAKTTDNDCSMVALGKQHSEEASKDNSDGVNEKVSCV
Outline: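 CHO cells stably expressing human HTR2A were plated for 18 h at 37 C, then loaded with calcium dye for 1 h. Compounds were preincubated 5 min at room temperature before DOI (4 nM solution) was added. Kinetic fluorescence was read for 3 min.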

[12] = target: 5-hydroxytryptamine receptor 2A (Homo sapiens) (UniProt P28223); assay: 5-hydroxytryptamine receptor 2A (HTR2A) small molecule agonists, cell-based qHTS assay (AID 1963587); note: nearly all actives have a fitted effect of over 30% in size; note: potency is the fitted concentration of half-maximal effect
Outline: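 Kinetic calcium-flux fluorescence (2 min, 1 sec intervals) after compound addition in agonist mode. HTR2A-CHO cells were cultured 18 h, then dye-loaded 1 h at 37 C.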

[13] = target: Muscarinic acetylcholine receptor M1 (Homo sapiens) (UniProt P11229); assay: Cholinergic receptor muscarinic 1 (CHRM1) small molecule antagonists, cell-based qHTS assay (AID 1963588); note: nearly all actives have a fitted effect of over 40% in size
Chain of Muscarinic acetylcholine receptor M1 (Homo sapiens) (P11229 whole entry, looked up): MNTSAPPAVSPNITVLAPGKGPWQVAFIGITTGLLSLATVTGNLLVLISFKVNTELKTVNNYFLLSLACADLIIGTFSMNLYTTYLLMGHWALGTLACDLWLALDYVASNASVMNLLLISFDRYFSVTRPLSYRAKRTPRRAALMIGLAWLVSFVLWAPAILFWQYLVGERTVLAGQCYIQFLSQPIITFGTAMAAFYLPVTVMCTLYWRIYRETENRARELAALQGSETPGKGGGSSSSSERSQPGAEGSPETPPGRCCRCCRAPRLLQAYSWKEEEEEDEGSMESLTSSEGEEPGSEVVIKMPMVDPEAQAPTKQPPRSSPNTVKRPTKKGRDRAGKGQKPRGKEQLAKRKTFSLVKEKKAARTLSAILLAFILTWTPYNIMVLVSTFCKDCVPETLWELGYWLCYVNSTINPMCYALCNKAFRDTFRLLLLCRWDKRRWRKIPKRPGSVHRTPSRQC
Outline: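 Compounds were tested at 15 concentrations in three independent runs. Dye-loaded CHRM1-CHO cells were exposed 5 min at room temperature before stimulation by acetylcholine added at 50nM. Intracellular calcium was read kinetically on FDSS for 3 min.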

[14] = target: Muscarinic acetylcholine receptor M1 (Homo sapiens) (UniProt P11229); assay: Cholinergic receptor muscarinic 1 (CHRM1) small molecule agonists, cell-based qHTS assay (AID 1963589); note: nearly all actives have a fitted effect of over 35% in size
Outline: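 qHTS, 15-point titration, 3 independent runs: compounds pin-transferred onto dye-loaded CHRM1-CHO cells (human M1), calcium fluorescence followed every second to detect agonism.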

[15] = cAMP Responsive Elements (CRE) small molecule agonists, cell-based qHTS assay (AID 1963590)
Outline: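 Quantitative HTS for CRE agonists: HEK 293T CRE-bla cells, overnight plating, 3 h compound incubation at 37 C/5% CO2, then 2 h room-temperature LiveBLAzer B/G FRET substrate loading.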

[16] = target: Beta-2 adrenergic receptor (Homo sapiens) (UniProt P07550); assay: Adrenergic beta2 receptor (ADRB2) small molecule antagonists, cell-based qHTS assay (AID 1963592); note: series mostly up to about 92 µM; nearly all actives have a fitted effect of over 50% in size
Chain of Beta-2 adrenergic receptor (Homo sapiens) (P07550 whole entry, looked up): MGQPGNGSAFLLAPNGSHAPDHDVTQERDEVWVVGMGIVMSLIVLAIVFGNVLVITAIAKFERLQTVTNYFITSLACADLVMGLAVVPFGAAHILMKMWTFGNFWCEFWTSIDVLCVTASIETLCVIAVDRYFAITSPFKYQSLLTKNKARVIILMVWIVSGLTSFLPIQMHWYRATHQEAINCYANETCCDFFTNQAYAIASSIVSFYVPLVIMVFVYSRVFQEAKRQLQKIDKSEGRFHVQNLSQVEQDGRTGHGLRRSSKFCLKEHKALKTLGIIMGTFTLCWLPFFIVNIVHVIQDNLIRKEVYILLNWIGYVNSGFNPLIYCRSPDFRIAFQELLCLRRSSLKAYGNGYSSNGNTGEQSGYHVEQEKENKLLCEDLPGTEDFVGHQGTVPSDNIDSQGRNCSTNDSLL
Outline: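 Assay format: CHO-ADRB2 cells, 18-20hr seeding at 37C/5% CO2, then compound plus 1nM isoproterenol agonist mix for 0.5hr RT. Homogeneous time-resolved fluorescence cAMP detection after 1hr, expressed as 665/615 nm ratio.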

[17] = target: D(2) dopamine receptor (Homo sapiens) (UniProt P14416); assay: Dopamine D2 receptor (DRD2) small molecule agonists, cell-based qHTS assay (AID 1963594); note: nearly all actives have a fitted effect of over 35% in size; note: potency is the fitted concentration of half-maximal effect
Chain of D(2) dopamine receptor (Homo sapiens) (P14416 whole entry, looked up): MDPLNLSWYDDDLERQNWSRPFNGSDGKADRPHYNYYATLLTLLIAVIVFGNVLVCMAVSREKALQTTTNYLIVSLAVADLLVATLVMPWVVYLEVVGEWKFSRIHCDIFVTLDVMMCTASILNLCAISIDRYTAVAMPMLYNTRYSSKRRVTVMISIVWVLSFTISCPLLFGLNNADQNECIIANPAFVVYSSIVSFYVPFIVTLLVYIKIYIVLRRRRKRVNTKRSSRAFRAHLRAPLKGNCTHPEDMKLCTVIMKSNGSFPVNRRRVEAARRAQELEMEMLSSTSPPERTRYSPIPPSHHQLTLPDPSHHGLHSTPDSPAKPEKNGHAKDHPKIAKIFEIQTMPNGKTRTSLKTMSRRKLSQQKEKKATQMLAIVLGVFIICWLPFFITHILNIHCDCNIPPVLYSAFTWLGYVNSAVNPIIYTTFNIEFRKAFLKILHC
Outline: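 cAMP accumulation in DRD2-HEK293 cells measured by HTRF after 1 h detection; compounds added 10 min before NKH477 (200nM […]) forskolin-analogue stimulation, 30 min at room temperature, with Ro20-1724 present at 0.1 mM final.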

[18] = target: D(2) dopamine receptor (Homo sapiens) (UniProt P14416); assay: Dopamine D2 receptor (DRD2) small molecule antagonists, cell-based qHTS assay (AID 1963595; active = well fitted inhibition curve with a large enough effect in the signal ratio in the repeat runs, with a control signal flat; the % refers to the signal ratio)
Outline: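 Stable D2 receptor HEK293 line, 24 h after seeding. Compound preincubated 10 min, then quinpirole (12 nM) with forskolin analogue NKH477 (200 nM), 30 min, room temperature. Detection by time-resolved FRET of cAMP.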

[19] = cAMP Responsive Elements (CRE) small molecule antagonists, cell-based qHTS assay (AID 1963591; active = well fitted inhibition curve with a large enough effect in the signal ratio in the repeat runs, not every such curve was filed as active; the % refers to the signal ratio)
Outline: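 Fluorescence intensity from cleaved LiveBLAzer B/G substrate (2 h, room temperature) quantified CRE-bla activity in HEK 293T cells exposed 3 h to compound with 0.25 uM final NKH477.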

[20] = p53 small molecule agonists, cell-based qHTS assay with human liver microsomes: qHTS cell viability counter screen (AID 1963579); note: nearly all actives have a fitted effect of over 45% in size
Outline: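 Tox21 library compounds, delivered from DMSO stocks, were tested on p53RE-bla cells together with 0.5 mg/mL human liver microsomes and 0.5 mg/mL NADPH (final) over 16 h at 37 C; CellTiter-Glo luminescence served as the cytotoxicity measure.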

SMILES	Potency [1]	Potency [2]	Potency [3]	Potency [4]	Potency [5]	Potency [6]	Potency [7]	Potency [8]	Potency [9]	Potency [10]	Potency [11]	Potency [12]	Potency [13]	Potency [14]	Potency [15]	Potency [16]	Potency [17]	Potency [18]	Potency [19]	Potency [20]
O=C(NC(=O)c1c(F)cccc1F)Nc1cc(Cl)c(F)c(Cl)c1F	inactive	inactive	inactive	inactive	inactive	inactive	inactive	inactive	inactive	inactive	inactive	inactive	inactive	inactive	inactive	inactive	inactive	inactive	–	–
CS(=O)(=O)c1cc(C(F)(F)F)ccc1C(=O)c1cnoc1C1CC1	inactive	inactive	inactive	inactive	inactive	inactive	inactive	inactive	inactive	inactive	inactive	inactive	–	inactive	inactive	–	–	inactive	inactive	–
CCCOC(=O)Cc1ccc(OCC(=O)N(CC)CC)c(OC)c1	inactive	inactive	inactive	inactive	inactive	inactive	inactive	inactive	inactive	inactive	–	inactive	inactive	–	inactive	inactive	0.282 µM (active)	inactive	inactive	–
CCc1ccc(C2CCNCC2)cc1	inactive	inactive	inactive	inactive	inactive	inactive	inactive	inactive	–	inactive	18.3 µM (active)	8.49 µM (active)	inactive	inactive	–	inactive	inactive	inactive	inactive	–
CCC(C)c1cc([N+](=O)[O-])cc([N+](=O)[O-])c1OC(=O)C=C(C)C (stereo not given)	48.6 µM (active)	24.3 µM (active)	inactive	inactive	inactive	inactive	inactive	inactive	inactive	–	inactive	–	inactive	inactive	–	inactive	–	inactive	–	–
COc1ccc(C=O)cc1O	inactive	inactive	inactive	inactive	inactive	inactive	inactive	inactive	inactive	inactive	inactive	inactive	–	inactive	inactive	inactive	inactive	inactive	inactive	–
ClP(Cl)(Cl)(Cl)Cl	inactive	inactive	inactive	inactive	inactive	inactive	inactive	–	inactive	inactive	inactive	inactive	inactive	inactive	inactive	inactive	–	inactive	inactive	–
COc1ccc(-c2ccccc2)cc1NNC(=O)OC(C)C	inactive	inactive	inactive	inactive	inactive	inactive	inactive	inactive	inactive	inactive	inactive	inactive	inactive	inactive	–	inactive	–	inactive	inactive	–
N#CCCl	inactive	inactive	inactive	inactive	inactive	inactive	inactive	inactive	inactive	inactive	inactive	inactive	inactive	inactive	–	inactive	inactive	inactive	–	–
CN1CCN(C(=O)O[C@H]2c3nccnc3C(=O)N2c2ccc(Cl)cn2)CC1	inactive	inactive	inactive	inactive	inactive	inactive	inactive	inactive	inactive	inactive	inactive	inactive	inactive	inactive	–	inactive	inactive	inactive	inactive	–
CCC(CC)(CNC(=O)CCCO)c1cccc(OC)c1	inactive	inactive	inactive	inactive	inactive	inactive	inactive	inactive	inactive	inactive	inactive	inactive	–	–	inactive	inactive	inactive	inactive	inactive	–
C=C(Cl)CSC(=S)N(CC)CC	inactive	66.8 µM (active)	inactive	inactive	inactive	inactive	–	inactive	inactive	inactive	inactive	inactive	inactive	inactive	inactive	inactive	inactive	inactive	inactive	inactive
Nc1ccc(Cl)cc1C(=O)c1ccccc1F	inactive	inactive	inactive	inactive	inactive	inactive	inactive	inactive	–	–	–	inactive	–	inactive	inactive	inactive	inactive	inactive	–	–
O=[Se]=O	inactive	inactive	inactive	inactive	inactive	inactive	inactive	inactive	inactive	–	inactive	inactive	inactive	inactive	–	inactive	inactive	inactive	inactive	–
COc1cc(CC#N)cc(OC)c1OC	inactive	inactive	inactive	inactive	inactive	inactive	inactive	inactive	inactive	inactive	–	inactive	inactive	inactive	inactive	inactive	inactive	inactive	inactive	–
O=C(O)CCCCCCNC1c2ccccc2CCc2ccccc21	inactive	inactive	inactive	inactive	inactive	inactive	inactive	inactive	–	–	inactive	inactive	inactive	inactive	inactive	inactive	inactive	–	inactive	–
